Experimental data as given in the supplement of paper PMC9262897, “Low-cost anti-mycobacterial drug discovery using engineered E. coli” (Nature Communications, 2022).
Where a name gives a salt, the structure may show the parent alone. ± gives the standard deviation of the averaged measurements.

Tested on: E. coli TESEC Mtb Alr
Experiment: growth (OD600 after 10 h); higher = more growth (less inhibition)
Details: compound 0.1 mM
Description: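 TESEC Mtb Alr E. coli, or the Alr+ wild-type control, in 384-well plates with Prestwick library compounds at 0.1 mM and 1% DMSO, across arabinose induction levels of 1E3 to 1E7 nM. Growth is read as OD600 after 10 h at 37 °C in triplicate biological replicates.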

[1] = arabinose 1000 nM, raw OD600 reference: median of DMSO wells 0.294, cell-free background 0.041
[2] = arabinose 10000 nM, raw OD600 reference: median of DMSO wells 0.264, cell-free background 0.041
[3] = arabinose 100000 nM, raw OD600 reference: median of DMSO wells 0.201, cell-free background 0.041
[4] = arabinose 1000000 nM, raw OD600 reference: median of DMSO wells 0.193, cell-free background 0.041
[5] = arabinose 10000000 nM, raw OD600 reference: median of DMSO wells 0.146, cell-free background 0.041

Row | SMILES | growth [1] | growth [2] | growth [3] | growth [4] | growth [5]
1 | CCOC(=O)[C@H](CCc1ccccc1)N[C@@H](C)C(=O)N1[C@H](C(=O)O)C[C@@H]2CCC[C@@H]21 [Ramipril] | 0.292 ± 0.004 | 0.288 ± 0.01 | 0.19 ± 0.011 | 0.217 ± 0.004 | 0.14 ± 0.0088
2 | CCN(CC)Cc1cc(Nc2ccnc3cc(Cl)ccc23)ccc1O [Amodiaquin dihydrochloride dihydrate] | 0.229 ± 0.0059 | 0.269 ± 0.003 | 0.181 ± 0.0097 | 0.102 ± 0.0085 | 0.203 ± 0.0054
3 | CN(C)/N=N/c1[nH]cnc1C(N)=O [Dacarbazine] | 0.259 ± 0.0098 | 0.219 ± 0.012 | 0.197 ± 0.036 | 0.136 ± 0.0025 | 0.151 ± 0.0043
4 | CC(=O)Nc1ccc(O)cc1 [Acetaminophen] | 0.315 ± 0.0071 | 0.277 ± 0.0034 | 0.202 ± 0.0068 | 0.188 ± 0.0053 | 0.162 ± 0.0048
5 | NCCNCCNCCNCCN [Tetraethylenepentamine pentahydrochloride] | 0.313 ± 0.013 | 0.263 ± 0.0027 | 0.217 ± 0.028 | 0.181 ± 0.011 | 0.136 ± 0.0077
6 | O=C1OCCN1/N=C/c1ccc([N+](=O)[O-])o1 [Furazolidone] | 0.041 ± 0.00078 | 0.04053 ± 0.00021 | 0.0418 ± 0.00065 | 0.03987 ± 0.00012 | 0.0412 ± 0.0008
7 | CC(C)Cc1ccc([C@H](C)C(=O)O)cc1 [S-(+)-ibuprofen] | 0.269 ± 0.013 | 0.24 ± 0.006 | 0.166 ± 0.0055 | 0.194 ± 0.0082 | 0.129 ± 0.0024
8 | CN1CCCN=C1/C=C/c1cccs1 [Pyrantel tartrate] | 0.278 ± 0.0075 | 0.268 ± 0.0081 | 0.191 ± 0.015 | 0.187 ± 0.00096 | 0.148 ± 0.0055
